Source: the supplement of paper PMC5662767
Where a name gives a salt, the structure may show the parent alone.

System: Drosophila S2 cl14 SmoIP sensor cells
Experiment: normalized SmoIP GFP fluorescence (untreated unstimulated = 0%, untreated Hh-stimulated = 100%); higher = more Smo activation sensor fluorescence
Conditions: compound concentration: 2 uM, 24 h
[1] = stimulation: Hh conditioned medium (+Hh)
[2] = stimulation: mock conditioned medium (-Hh)
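Note: flow cytometry read-out as median GFP intensity of gated cells, compounds added 30 min before Hh-conditioned or mock medium, mock-treated cells serving as unstimulated baseline.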

| SMILES | normalized SmoIP GFP fluorescence [1] [%] | normalized SmoIP GFP fluorescence [2] [%] |
| --- | --- | --- |
| CCN(CC)CCCC(C)Nc1nc(C)cc(Nc2ccc3nc(C)cc(N)c3c2)n1 (centres undefined) | 112 | -4.53 |
| CNS(=O)(=O)Cc1ccc2[nH]cc(CCN(C)C)c2c1 [Sumatriptan-succinate] | 99.3 | 1.57 |
| C[C@H]1[C@H](C)CC[C@]2(C(=O)O)CC[C@]3(C)C(=CC[C@@H]4[C@@]5(C)C[C@@H](O)[C@H](O)[C@@](C)(CO)[C@@H]5CC[C@]43C)[C@H]12 [Asiatic-acid] | 143 | -15.4 |
| Cc1c(C(=O)NN2CCCCC2)nn(-c2ccc(Cl)cc2Cl)c1-c1ccc(Cl)cc1 | 107 | 2.46 |
| O=C(/C=C/c1ccc(O)c(O)c1)c1ccc(O)cc1O [butein] | 77.1 | 3.58 |
| O=C(/C=C\n1cnc(-c2cc(C(F)(F)F)cc(C(F)(F)F)c2)n1)NNc1cnccn1 | 109 | 1.33 |
| O=C1NC(=O)/C(=C/c2ccc3nccc(-c4ccncc4)c3c2)S1 | 175 | 2.43 |
| CN1CCN2c3ccccc3Cc3ccccc3C2C1 (centres undefined) [Mianserin-hydrochloride] | 115 | 4.04 |
| CN(C)CCC[C@@]1(c2ccc(F)cc2)OCc2cc(C#N)ccc21 [escitalopram-oxalate] | 107 | -1.12 |
| FC(F)c1nc2ccccc2n1-c1nc(N2CCOCC2)nc(N2CCOCC2)n1 | 90.8 | -6.73 |
| CC(C)(O)[C@H]1CC[C@@](C)([C@H]2[C@@H](O)C[C@@]3(C)[C@@H]4C[C@H](O[C@@H]5O[C@H](CO)[C@@H](O)[C@H](O)[C@H]5O)[C@H]5C(C)(C)[C@@H](O[C@@H]6OC[C@@H](O)[C@H](O)[C@H]6O)CC[C@@]56C[C@@]46CC[C@]23C)O1 [astragaloside-a] | 120 | -16.8 |
| Cc1cc(OCc2nnc(SC3CCCC3)n2-c2cccnc2)ccc1-c1ccc(S(C)(=O)=O)cc1 | 96.7 | 13.7 |
| Cc1cccc(-c2[nH]c(C(C)(C)C)nc2-c2ccc3nccnc3c2)n1 | 102 | -5.22 |
| Cc1cnc(-c2cc(N3CCN(C(=O)CCS(C)(=O)=O)CC3)ncc2Cl)c(C)c1 | 102 | -1.63 |
| COc1c(C)c(C(=O)c2ccc(N)c(C(=O)O)c2)n2ccccc12 | 113 | -1.34 |
| CCCNC(=O)Nc1ccc(Oc2ncnc3cc(OC)c(OC)cc23)cc1Cl | 105 | -6.51 |

| SMILES | normalized SmoIP GFP fluorescence [1] [%] | normalized SmoIP GFP fluorescence [2] [%] |
| --- | --- | --- |
| CC(=O)c1cc([N+](=O)[O-])c(Sc2cccc(Cl)c2Cl)s1 | 108 | -4.24 |
| CN(C)Cc1ccc(S(=O)(=O)n2ccc(/C=C/C(=O)NO)c2)cc1 [resminostat-ras2410] | 140 | -5.8 |
| Cn1cc(-c2ccc3nnc(Sc4ccc5ncccc5c4)n3n2)cn1 | 96.1 | -1.88 |
| Cc1ccc(Sc2ccccc2N2CCNCC2)c(C)c1 | 169 | -11.4 |
| COc1ccc([C@H]2CNC(=O)C2)cc1OC1CCCC1 [sRolipram] | 102 | -4.08 |
| COc1cccc(-c2cc(=O)c3ccccc3o2)c1N | 115 | 2.64 |
| C[C@@H]1CN(CC(=O)Nc2ccc3c(c2)Cc2cccc(-c4cc(=O)cc(N5CCOCC5)o4)c2S3)C[C@H](C)O1 | 147 | 5.98 |
| CC(=O)O[C@]1(C(C)=O)CC[C@H]2[C@@H]3C=C(Cl)C4=CC(=O)[C@@H]5C[C@@H]5[C@]4(C)[C@H]3CC[C@@]21C [cyproterone-acetate] | 142 | -6.79 |
| Cn1cc(/C=C2\C(=O)Nc3cccnc32)c2ccccc21 | 158 | 60.2 |
| Cc1cc2c(F)c(Oc3ncnn4cc(OC[C@@H](C)OC(=O)[C@H](C)N)c(C)c34)ccc2[nH]1 [Brivanib-alaninate] | 117 | 9 |
| CC(C)C[C@@H](C(=O)N[C@H](C(=O)OC1CCCC1)c1ccccc1)[C@H](O)C(=O)NO [CHR-2797(Tosedostat)] | 108 | 3.72 |
| COC(=O)N[C@@H](C)CNc1nccc(-c2cn(C(C)C)nc2-c2cc(Cl)cc(NS(C)(=O)=O)c2F)n1 | 170 | 48.8 |
| CN(C)Cc1cccc(N=C(c2ccccc2)c2c(O)[nH]c3cc(C(=O)N(C)C)ccc23)c1 | 86.4 | -3.71 |
| CNC(=O)c1cc(Oc2ccc(NC(=O)Nc3ccc(Cl)c(C(F)(F)F)c3)c(F)c2)ccn1 | 100 | 27.4 |
| CC(C)(C)c1cc(NC(=O)Nc2ccc(-c3cn4c(n3)sc3cc(OCCN5CCOCC5)ccc34)cc2)no1 | 110 | 8.79 |
| Cc1ccc(C(=O)c2cc(O)c(O)c([N+](=O)[O-])c2)cc1 [tolcapone] | 108 | -2.48 |
